Laboratory results: PubChem BioAssay AID602253 (Broad Institute, 2012)
Entries with a potency or affinity are not part of this list. Active and inactive are the calls of the source.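 How the source made its calls: active means compounds lowering polarization whose fitted half-maximal concentration is at most twice their top tested dose; inconclusive means flat curve with 30 to 70 percent inhibition, or poor fit; inactive means the rest.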

Each molecule was assayed against Golgi-associated PDZ and coiled-coil motif-containing protein (Homo sapiens) (UniProt Q9HD26) (assay: disruption of CAL PDZ–reporter peptide interaction – biochemical, fluorescence polarization, Cer-tagged CAL PDZ, dry powder, dose response (AID 602253)). Conditions: Purified CAL PDZ, TMR-peptide fluorescence polarization, 1 h; series mostly up to 35 µM.

outcome, inactive:
O=S(=O)(Nc1cc(Sc2ccccc2)c(O)c2ccccc12)c1ccc(Cl)cc1
COc1ccc(S(=O)(=O)Nc2cc(SCC(=O)O)c(O)c3ccccc23)cc1
O=C(O)CSc1cc(NS(=O)(=O)c2ccc(Cl)cc2)c2ccccc2c1O
CCOc1ccc(S(=O)(=O)Nc2cc(SCC(=O)O)c(O)c3ccccc23)cc1
O=S(=O)(Nc1ccc(O)c2ccccc12)c1ccccc1
O=C(O)CSc1cc(NS(=O)(=O)c2ccc(Br)cc2)c2ccccc2c1O
